Screening data: PubChem, several laboratories
ALR inh – inhibitors of human sulfhydryl oxidase ALR; P55789; purified ALR, DTT oxidation, H2O2 HRP-luminol luminescence; inhibition, % (test concentration not listed); actives 3.8% (n = 290,000);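 active = mean replicate inhibition above about 79%, with every replicate also reaching it, limit read from the data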
PglD DTNB – blocks C. jejuni PglD acetyltransferase activity; purified PglD enzyme, DTNB colorimetric CoA detection; actives 0.098% (n = 360,000); inhibition, % at 12.5 µM; in the data active = inhibition above about 16%, passing the limit was not always enough
ERp5 block – ERp5 (human) disulfide isomerase inhibition; ERp5 insulin aggregation, absorbance 650 nm, 90 min; actives 0.05% (n = 350,000); Q15084; inhibition, % at 9.99 µM;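 active = mean replicate inhibition above about 25%, with every replicate also reaching it, limit read from the data, passing the limit was not always enough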
CendR NRP1 mod – modulators of CendR peptide binding to human neuropilin-1 | FAM-RPARPAR peptide binding to NRP-1, fluorescence polarization | O14786 | actives 0.85% (n = 360,000) | inhibition, % at 25 µM;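 active = inhibition or corrected inhibition above about 18%, plus a signal ratio from 0.5 to 1.5, limit read from the data, passing the limit was not always enough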
ARNT-TACC3 inh – ARNT/TACC3 interaction disruption; AlphaScreen His-ARNT PAS-B/GST-TACC3 binding, luminescence; TACC3 fragment carries E629A point mutation; inhibition, % at 9.99 µM; actives 0.66% (n = 390,000); Q9Y6A5;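 active = mean inhibition of replicates at least 50% and at least half of replicates each reaching 50%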
PDI inh – blocks human protein disulfide isomerase activity | PDI insulin aggregation turbidity, A650, 90 min | inhibition, % at 10 µM | actives 0.052% (n = 350,000) | AID 588391;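 active = mean inhibition across replicates of 30% or more, whatever share of single replicates reach that level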
Target sequence (P07237 whole entry, looked up): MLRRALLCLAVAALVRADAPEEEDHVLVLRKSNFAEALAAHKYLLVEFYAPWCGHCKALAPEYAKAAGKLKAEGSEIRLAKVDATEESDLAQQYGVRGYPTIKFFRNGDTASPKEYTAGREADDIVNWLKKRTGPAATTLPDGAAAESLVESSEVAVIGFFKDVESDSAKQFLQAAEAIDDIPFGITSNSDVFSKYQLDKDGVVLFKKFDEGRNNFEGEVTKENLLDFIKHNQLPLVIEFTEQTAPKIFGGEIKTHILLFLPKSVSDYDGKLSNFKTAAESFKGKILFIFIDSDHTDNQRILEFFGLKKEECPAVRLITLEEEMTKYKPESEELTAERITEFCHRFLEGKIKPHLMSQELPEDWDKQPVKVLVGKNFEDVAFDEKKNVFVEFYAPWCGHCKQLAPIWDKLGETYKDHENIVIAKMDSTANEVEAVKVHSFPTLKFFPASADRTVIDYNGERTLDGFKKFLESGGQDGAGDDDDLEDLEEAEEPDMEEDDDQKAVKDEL
Hits are given with their value; – = inactive; · = no result shown. Shown is part of a subset that was picked to be rich in hits.

SMILES	ALR inh	PglD DTNB	ERp5 block	CendR NRP1 mod	ARNT-TACC3 inh	PDI inh
COc1ccc(NC(=O)Nc2ccc3c(c2)C(=O)N([C@@H](C)CO)C[C@H](C)[C@@H](CN(C)S(=O)(=O)c2cccs2)O3)cc1	·	–	–	·	–	·
O=C(Nc1ccc(F)cc1)N1[C@H](CO)[C@@H]2c3ccccc3NC[C@@H]21	·	–	–	·	–	·
Cc1ccc(S(=O)(=O)/N=C(/NC(=S)Nc2ccccc2)c2ccccc2)cc1	–	–	·	–	–	–
COc1cccc2cc(-c3nc4ccccc4o3)c(=O)oc12	–	–	–	30	·	–
O=C([C@@H]1CC=C[C@@H]2CCN(C3CCCCC3)C(=O)[C@@H]21)N1CCN(c2ccccc2)CC1	·	–	–	23	–	–
O=C(O)Cc1ccc(C(=O)CSc2ccccc2)s1	98	·	–	–	–	–
CCCCC(=O)c1c(O)c2ccccc2oc1=O	–	–	·	–	–	–
O=C(Nc1ccccc1)[C@H]1[C@H](CO)[C@H]2Cn3c(cccc3=O)[C@H]2N1C(=O)C1CCC1	·	–	–	·	–	·
CCN(CC)S(=O)(=O)c1cccc(C(=O)N/N=C/c2ccc(OC)c(O)c2)c1	96.6	–	–	–	–	–
Cn1c(=O)c2c(-c3ccccc3)n(-n3cnnc3)cc2n(C)c1=O	96	–	·	–	–	–
Cc1noc(C)c1C(=O)N1CCN(c2ccccc2O)CC1	98.8	–	–	–	·	–
CCCOc1ccc(C(=O)NNC(=S)NC(=O)c2ccccc2)cc1	–	–	–	–	–	–
CS(=O)(=O)c1nsc2nc(=O)c(/C=C3\C=Nc4ccccc43)c(N)n12	90	–	–	–	–	–
CCNc1nc(NCC)n2c(SCC(=O)Nc3ccc(F)cc3)nnc2n1	–	–	–	–	·	–
Cc1c(C(=O)O)sc2ncnc(N3CCCCC3C)c12 (stereo unspecified)	–	–	·	–	–	–
CN(CC(=O)Nc1ccc(F)c(F)c1F)C(=O)c1cc(-c2ccncc2)nc2ccccc12	·	–	29.0	–	–	–
Cc1ccc(S(=O)(=O)N2CC[C@@H]3[C@@H](CO)Nc4ccc(-c5cccc(C(=O)N(C)C)c5)cc4[C@@H]32)cc1	·	–	·	·	–	·
O=C(NCCCn1ccnc1)Nc1ccc(Cl)c(Cl)c1	–	–	·	–	65	–
Cc1cccc(C)c1NC(=O)CN1CCN(C(=O)c2ccc(OCc3cn4ccccc4n3)cc2)CC1	–	·	–	29.7	·	–
N#Cc1c(-c2ccco2)nc(SCC(=O)Nc2cccc(Cl)c2)[nH]c1=O	99	–	·	–	–	–
Oc1ccccc1-c1nc(NCc2cccnc2)c2ccccc2n1	–	–	–	–	–	–
CN(C)c1ccc(/C=N/NC(=O)c2ccc3nc[nH]c3c2)cc1	·	·	–	–	–	–
O=C(NCC[C@H]1CC[C@H](NS(=O)(=O)c2cccc(Cl)c2)[C@H](CO)O1)c1cnccn1	·	–	–	·	–	·
CS(=O)(=O)c1cccc(-c2nnc(NC(=O)c3ccc(S(=O)(=O)N4CCCC4)cc3)o2)c1	–	–	–	–	56	–
CCN(CCNC(=O)C1CCC(=O)N1Cc1ccc(C)cc1)c1ccccc1 (stereo unspecified)	·	·	–	–	–	–
SMILES	ALR inh	PglD DTNB	ERp5 block	CendR NRP1 mod	ARNT-TACC3 inh	PDI inh
O=C(C1CCCN(S(=O)(=O)c2cnc[nH]2)C1)N1CCN(c2ccc(Cl)cc2)CC1 (stereo unspecified)	96	–	–	–	–	–
CC(=O)c1c(O)cc(C)n(Nc2nc(C)cc(C)n2)c1=O	–	–	·	–	73	–
COc1ccc(CCNC(=O)c2c(O)c3cccc4c3n(c2=O)CC4)cc1OC	–	–	·	44	–	–
CCN(CC)c1ccc(C(=C2C=CC(=[N+](CC)CC)C=C2)c2ccccc2)cc1	·	·	–	–	23	–
OCCN(Cc1ccccc1)Cc1ncccc1O	·	–	–	–	24.5	–
COc1cc(C(=O)O/N=C2\C=CC(=O)C(C)=C2)cc(OC)c1OC	98	–	·	–	–	–
CCc1nnc2n1N=C(c1ccc([N+](=O)[O-])cc1)CS2	97	–	–	–	–	–
COc1ccccc1NC(=O)CN1CCN(Cc2ccccc2)CC1	–	–	·	–	–	–
Cc1csc(/C(=N/OC(=O)c2ccco2)C(N)=O)n1	97	–	–	–	–	–
Cc1cc2cc(CNC(=S)NCc3ccccc3)ccc2n1C	–	–	–	22	–	–
O=C(COc1ccc(Br)cc1Cl)NC(=S)N1CCc2ccccc21	–	–	–	–	·	–
CCc1cccc(CC)c1NC(=O)CN(CC(=O)O)CC(=O)O	–	–	–	–	–	–
Cc1onc(-c2ccccc2Cl)c1C(=O)NC(=S)Nc1ccccc1C(N)=O	95	–	·	–	–	–
OC(CCc1ccncc1)c1ccccc1 (stereo unspecified)	–	–	–	–	–	–
O=C(Nc1cccc(Cl)c1)N[C@H]1CC[C@@H](CCNC(=O)C2CCOCC2)O[C@@H]1CO	·	–	–	·	–	·
N#Cc1c(SCC(=O)Nc2nc3ccc(Br)cc3s2)sc2c(O)cc(=O)[nH]c12	99	–	–	–	–	–
N[C@@H](Cc1ccccc1)c1nnc(SCc2ccccc2Cl)o1	98	–	·	–	–	–
COc1ccc(NC(=O)Nc2ccc3c(c2)[C@H]2C[C@@H](CC(=O)N(C)C)O[C@@H](CO)[C@H]2O3)cc1	·	–	–	·	–	·
O=C(NC[C@H]1N[C@H](CO)[C@@H]1c1ccc(C2=CCCCC2)cc1)c1ccccc1	·	–	·	·	–	·
COc1ccc(/C=N/N=C2/NC(=O)CC(C(=O)O)S2)cc1 (stereo unspecified)	–	–	–	–	–	–
CCOC(=O)c1oc2ccccc2c1CN1CCN(c2ccccc2)CC1	94	–	·	–	–	–
COc1ccc2nc(-c3cccc(N)c3)[nH]c2c1	·	–	·	–	–	–
Cc1nc2ccccn2c1C(=O)NNC(=O)Nc1ccccc1	–	–	–	–	·	–
COc1cc(/C=N/NC(=O)c2cccc(NC(=O)c3ccccc3Cl)c2)ccc1O	87.7	·	–	–	–	–
